Assay results from PubChem BioAssay (NCI).
The panel holds about 83,000 compounds, 20% with a hit somewhere; the sample as a whole holds those more often.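 Growth was measured after 48 h exposure to one concentration of compound in 96-well plates. Values under 10 count as active.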 A number with no mark means an inactive call. Calls of active or inactive are those of the source.

Experiments:
Assay in all cases: NCI-60 one-dose screen, 48 h (100 = growth as untreated, 0 = no growth, -100 = all killed)
Settings in all cases: 10 µM unless noted
T-47D breast = tested on: T-47D breast
BT-549 breast = tested on: BT-549 breast
MDA-MB-435 melanoma = tested on: MDA-MB-435 melanoma
SW-620 colon = tested on: SW-620 colon
MCF7 breast = tested on: MCF7 breast
HCT-116 colon = tested on: HCT-116 colon
HCC-2998 colon = tested on: HCC-2998 colon
KM12 colon = tested on: KM12 colon

Compound	growth (T-47D breast)	growth (BT-549 breast)	growth (MDA-MB-435 melanoma)	growth (SW-620 colon)	growth (MCF7 breast)	growth (HCT-116 colon)	growth (HCC-2998 colon)	growth (KM12 colon)
C[C@@H]1C[C@H]2C(=O)O[C@@H](C)[C@H](NC(=O)[C@H](Cc3cc(F)cc(F)c3)NC(=O)Nc3ccc(Cl)cc3F)C(=O)N3C[C@H](O)C[C@H]3C(=O)N3CCN(C)C[C@H]3C(=O)N[C@@H](C)C(=O)N2C1	19.2%	14.9%	22.3%	42%	23%	8.85% (active)	32.8%	
Cc1cc(-c2ccc(N=Nc3c(S(=O)(=O)O)cc4cc(S(=O)(=O)O)cc(N)c4c3O)c(C)c2)ccc1N=Nc1cc(S(=O)(=O)O)c2ccccc2c1O	99.6%	107%	104%	109%	92.2%	96.4%	104%	
COc1ccc2nc3c(cc2c1)C(=O)CC(c1ccccc1)C3 (centres undefined)	75%	51.7%	-67.7% (active)	17.8%	56.2%	11.1%	91.3%	
CC1(C)CC[C@]2(C(N)=O)CC[C@]3(C)C(=CC[C@@H]4[C@@]5(C)C/C(=C/c6ccncc6)C(=O)C(C)(C)[C@@H]5CC[C@]43C)[C@@H]2C1	-24.8% [100 µM] (active)	-24.9% [100 µM] (active)	-56.3% [100 µM] (active)	-32.1% [100 µM] (active)	-36.6% [100 µM] (active)	-22.7% [100 µM] (active)	-50.4% [100 µM] (active)	
c1ccc(-c2nc(N3CCCNCC3)c3nc(-c4ccccc4)oc3n2)cc1	46.9%	95.3%	-85.7% (active)	-77.1% (active)	-66.7% (active)	-74.8% (active)	-88.7% (active)	
Cc1ccc(-c2cc(-c3ccc(C)cc3)nc(NCCNc3ccnc4cc(Cl)ccc34)n2)cc1	-69.2% (active)	57.7%	-76.4% (active)	-64.9% (active)	-77.3% (active)	-84.5% (active)	-80.2% (active)	
c1cc2ccc1CNCCN1CCNCc3ccc(cc3)Oc3ccc(cc3)CNCCN(CCNCc3ccc(cc3)O2)CCNCc2ccc(cc2)Oc2ccc(cc2)CNCC1	-64.5% (active)	82.1%	-96.3% (active)	-75.5% (active)	-75.4% (active)	-89.7% (active)	-87.8% (active)	-88.6% (active)
O=c1cc(-c2ccccc2)oc2c(O)c(O)ccc12	68.2%	67.4%	68.8%	58%	60.9%	39%	74.8%	
O=C(Nc1ccc(C(=O)/C=C/c2ccc(N3CCOCC3)cc2)cc1)Nc1ccc([N+](=O)[O-])cc1	72.8%	108%	96%	99.7%	76.3%	97.3%	109%	89.4%
CCN1CCN(CC(=O)Nc2nc3ccc(NCc4ccc(Cl)cc4)cc3s2)CC1	50.6%	76.4%	-10.6% (active)	22%	33.6%	12.6%	82.1%	
C=C(C)[C@@H]1CC[C@]2(C)[C@H](CC=C3[C@@H]4[C@@H](C)[C@H](C)CC[C@]4(C(N)=O)CC[C@]32C)[C@@]1(C)CCC#N	5.58% [100 µM] (active)	-25.4% [100 µM] (active)	1.04% [100 µM] (active)	7.86% [100 µM] (active)	2.14% [100 µM] (active)	-43.8% [100 µM] (active)	-22.4% [100 µM] (active)	
CCCCCCSc1ncnc2nc[nH]c12	73.1%	82.6%	84.9%	101%	94.6%	85.1%	93.5%	86%
CCn1cc(-c2[nH]c(=S)ncc2-c2ccc(Cl)cc2)c(-c2ccc(Br)cc2)n1	59.3%	91.2%	85%	103%	84.8%	72.6%	99.5%	
CC(=O)Nc1ccc(C=Nc2ccc3ccccc3c2)cc1	108%	102%	112%	106%	92.3%	101%	92.1%	
CCOc1cc(NC(=O)c2ccccc2)c(OCC)cc1N	101%	130%	107%	109%	108%	118%	112%	
CC(C)=CC/C=C(/C)[C@H]1CC[C@]2(C)[C@@H]1CC[C@@H]1[C@@]3(C)CCCNC(C)(C)[C@@H]3CC[C@]12C	-50.9% [100 µM] (active)	-54.9% [100 µM] (active)	-75.4% [100 µM] (active)	-57.5% [100 µM] (active)	-54.6% [100 µM] (active)	-61% [100 µM] (active)	-50.5% [100 µM] (active)	

Compound	growth (T-47D breast)	growth (BT-549 breast)	growth (MDA-MB-435 melanoma)	growth (SW-620 colon)	growth (MCF7 breast)	growth (HCT-116 colon)	growth (HCC-2998 colon)	growth (KM12 colon)
C=C(CC(=O)OC)C(C)=O	108%	127%	116%	102%	111%	116%	112%	102%
CC1(C)CC[C@]2(C(N)=O)CC[C@]3(C)C(=CC[C@@H]4[C@@]5(C)C/C(=C/c6cccnc6)C(=O)C(C)(C)[C@@H]5CC[C@]43C)[C@@H]2C1	2.41% [100 µM] (active)	-47.9% [100 µM] (active)	-34.6% [100 µM] (active)	-32.4% [100 µM] (active)	-9.32% [100 µM] (active)	-48.2% [100 µM] (active)	-73.4% [100 µM] (active)	
Cc1cccc(C[C@H](NC(=O)Nc2ccc(C)cc2F)C(=O)N[C@@H]2C(=O)N3C[C@H](O)C[C@H]3C(=O)N3CCN(C)C[C@H]3C(=O)N[C@@H](C)C(=O)N3C[C@H](C)C[C@H]3C(=O)O[C@H]2C)c1	25.9%	22.1%	21.8%	47.6%	26.7%	14.8%	35.7%	
NC(=O)c1cccc(-c2ccc(S(=O)(=O)Nc3ccc4c(c3)N(C(=O)C3CC3)CCC4)cc2)c1	26.1%	96.7%	1.89% (active)	32.3%	22.9%	98.2%	64.5%	18.9%
Cn1cc(-c2noc(C(=O)c3cn(C)c4ncccc34)n2)c2ccccc21	46%	98.3%	72.9%	95.5%	34.8%	98.7%	90.6%	
Cc1ccc(S(=O)(=O)n2cc(C(=O)C(=O)N3CCCCC3)c3ccccc32)cc1	36.1%	74.8%	87.1%	123%	85.8%	65.6%	82.3%	
CCCCN(CCCC)CC(O)c1ccc(OCc2ccccc2)c2ccccc12 (centres undefined)	87.5%	111%	51.2%	72.6%	95.7%	53.5%	70%	
NC(=O)CC1C=CCC1 (centres undefined)	106%	90.1%	102%	97.3%	92.1%	105%	101%	102%
O=C1/C(=C\c2cccn2Cc2ccccc2)c2ccccc2N1c1c(Cl)cccc1Cl	-35.7% (active)	81%	91%	85.7%	6.23% (active)	27.1%	22.1%	
Clc1ccc(N2CCN(CCCN3CCN(c4cccc(Cl)c4)CC3)CC2)cc1	40.2%	29.4%	62.4%	66.5%	44.6%	36.6%	66.8%	59.5%
Nn1c(Nc2ccc(S(=O)(=O)Nc3ncccn3)cc2)nnc(/C=C/c2c(O)ccc3ccccc23)c1=O	70.9%	101%	95.2%	94%	76.6%	89.9%	114%	82.9%
CC1(C)CC[C@]2(C(=O)OC(=O)[C@]34CCC(C)(C)C[C@@H]3C3=CC[C@@H]5[C@@]6(C)CCC(=O)C(C)(C)[C@@H]6CC[C@@]5(C)[C@]3(C)CC4)CC[C@]3(C)C(=CC[C@@H]4[C@@]5(C)CCC(=O)C(C)(C)[C@@H]5CC[C@]43C)[C@H]2C1	48.1% [100 µM]	75.3% [100 µM]	63.2% [100 µM]	70% [100 µM]	51.8% [100 µM]	41% [100 µM]	98.2% [100 µM]	
O=S(=O)(c1ccc(N/N=C\c2ccccc2Cl)cc1)c1ccc(N/N=C/c2ccccc2Cl)cc1	76.3%	78.6%	86.9%	87.6%	68%	80.8%	103%	
CCOC(=O)c1c[nH]c2cc(OCC3CC3)c(OCC3CC3)cc2c1=O	109%	113%	107%	100%	104%	111%	107%	
COc1ccc(C2=C(c3cn(C)c4ccccc34)C(=O)OC2)cc1OC	23.8%	45.9%	-8.21% (active)	19.7%	18.8%	29.3%	65.9%	26.4%
CC[C@]1(O)CC2CN(CCc3c([nH]c4ccccc34)[C@@](C(=O)OC)(c3cc4c(cc3OC)N(C=O)[C@H]3[C@@](O)(C(=O)OC)[C@H](OC(C)=O)[C@]5(CC)C=CCN6CC[C@]43[C@@H]65)C2)C1 (some centres undefined)	91%	15.7%	-25.7% (active)	24%	21.9%	5.51% (active)	0.206% (active)	-30.7% (active)
